ATG4B inh: ATG4B (human) cysteine protease inhibition; ATG4B cleavage of LC3-PLA2, NBD-HPC fluorescence, 1 h; Q9Y4P1; inhibition, % at 8.33 µM; actives 0.51% (n = 340,000); AID 504462; in the data active = inhibition above about 40%
Target sequence (Q9Y4P1 whole entry, looked up): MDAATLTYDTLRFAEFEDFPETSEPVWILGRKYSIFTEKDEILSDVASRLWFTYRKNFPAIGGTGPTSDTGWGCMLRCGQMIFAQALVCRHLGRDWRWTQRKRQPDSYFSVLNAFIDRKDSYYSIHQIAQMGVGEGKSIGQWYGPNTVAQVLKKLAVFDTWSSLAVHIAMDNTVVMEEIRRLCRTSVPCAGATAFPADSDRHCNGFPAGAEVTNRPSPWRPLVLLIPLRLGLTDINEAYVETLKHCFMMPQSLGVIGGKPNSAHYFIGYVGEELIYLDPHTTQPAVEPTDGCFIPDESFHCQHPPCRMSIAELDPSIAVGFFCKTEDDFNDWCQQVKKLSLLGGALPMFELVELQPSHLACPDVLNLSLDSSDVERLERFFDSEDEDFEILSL
SKKanGAS inh: SKKanGAS growth inhibition; S. pyogenes SKKanGAS, kanamycin growth, BacTiter-Glo, 6 h; actives 1.3% (n = 300,000); inhibition, % at 7.5 µM;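 active = mean replicate score, as percent of positive control median, at least 50; inconclusive = mean below 50 but one replicate at or above 50; inactive = mean and every replicate below 50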;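 also: strain carries kanamycin resistance gene driven by streptokinase promoter and grows in 40 µg/ml kanamycin; loss of luminescence reflects streptokinase promoter inhibition or plain growth inhibition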
tim23-1 inh: tim23-1 yeast growth inhibition | S. cerevisiae tim23-1 growth, BacTiter-Glo luminescence, 24 h | inhibition, % at 20 µM | actives 1.3% (n = 330,000) | AID 463212;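 active = growth inhibition of the mutant yeast at or above 50%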;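 also: temperature-sensitive mutant grown at 25 °C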
tim10-1 inh: growth inhibitors of tim10-1 mutant yeast. S. cerevisiae tim10-1 ts strain growth, BacTiter-Glo, 24 h. inhibition, % at 20 µM. actives 2.2% (n = 330,000). AID 463190;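 active = inhibition of at least 40%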;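 also: mutant grown at 25 °C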
TIM10 inh: inhibits growth of TIM10 yeast strain; S. cerevisiae TIM10 strain growth, BacTiter-Glo luminescence, 24 h; inhibition, % at 10 µM; actives 1.4% (n = 330,000);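 active = inhibition of 40% or more at the single tested concentration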;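 also: wild-type TIM10 isogenic control strain grown at permissive 25 °C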
PfHsp90 set2: inhibits growth of yeast expressing Plasmodium falciparum Hsp90; S. cerevisiae expressing PfHsp90, BacTiter-Glo ATP, 48 h; yeast lacking PDR1 and PDR3 efflux regulators; AID 504621; inhibition, % at 9.4 µM; actives 0.32% (n = 310,000);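 active = every replicate shows inhibition above about 80%, whatever the replicate mean, limit read from the data; inconclusive = mean inhibition reaches the set limit but some replicate falls short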
tim10-1 confirm: tim10-1 yeast growth inhibition, confirmed | shares compounds with tim10-1 inh | S. cerevisiae tim10-1 ts strain growth, BacTiter-Glo, 24 h | inhibition, % at 20 µM | actives 56% (n = 7,400) | AID 463213;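 active = inhibition of yeast growth at or above a set limit in either of two repeat tests at 20 µM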;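 also: tim10-1 mutant grown at permissive 25 °C to find synthetic lethal compounds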
tim10 confirm: confirmation of TIM10 yeast growth inhibitors. shares compounds with TIM10 inh. S. cerevisiae tim10 strain growth, BacTiter-Glo luminescence, 24 h. inhibition, % at 10 µM. actives 63% (n = 4,600);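 active = inhibition of yeast growth at or above a set limit in either of two replicates at 10 µM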; also: this counterscreen used the strain with wild-type TIM10
tim23-1 confirm: confirmation of tim23-1 mutant yeast growth inhibitors; actives 83% (n = 4,400); shares compounds with tim23-1 inh; AID 463218; S. cerevisiae tim23-1 growth, BacTiter-Glo luminescence, 24 h; inhibition, % at 20 µM;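 active = inhibition above about 39% in either of two replicate wells at 20 µM, limit read from the data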;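 also: temperature-sensitive tim23-1 mutant grown at 25 °C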
Of the large screens only hits and unclear results are named; the others gave an inactive call (follow-up assays come after a bar, where shown). Compounds with a hit are over-represented: about 4.7% of the library has one in this group of screens.

CCO/N=C(\N)c1[nH]ncc1Br	none
COc1ccc(/C=C/c2nnc(NC(=O)C(C)(C)C)s2)cc1	tim23-1 inh 52, tim10-1 inh 41 | tim10-1 confirm 31 | tim23-1 confirm 46
Cn1nc(-c2ccc(Cl)cc2)c2cc(C(=O)NCCCN3CCOCC3)sc21	none
Cc1ccc(S(=O)(=O)NC2CC2)s1	none
O=Cc1cc2ccccc2nc1SCc1ccc(Cl)cc1	SKKanGAS inh 51.4, tim23-1 inh 78.2, tim10-1 inh 63.7, TIM10 inh 50.4 (no result: PfHsp90 set2) | tim10-1 confirm 55.4 | tim10 confirm 62.6 | tim23-1 confirm 64.0
O=[N+]([O-])c1cccc(-c2nc3ccccc3s/c2=N/O)c1	tim23-1 inh 82.1, tim10-1 inh 71.3, TIM10 inh 57.3 | tim10-1 confirm 55.0 | tim10 confirm 69.1 | tim23-1 confirm 54.3
O=C(O)C1CCCN(C(=O)c2cccc3ccccc23)C1 (stereo not given)	none
O=C(O)c1cc(S(=O)(=O)NC(Cc2c[nH]c3ccccc23)C(=O)O)ccc1Cl (stereo not given)	none
Cc1ccc(C(=O)N2CCCCC2)cc1NC1=C(Cl)C(=O)N(Cc2ccccc2)C1=O	none (no result: SKKanGAS inh)
Cc1c(C(=O)NCc2ccc3c(c2)OCO3)oc2ccccc12	tim23-1 inh 53.1, tim10-1 inh 47.9, TIM10 inh 40.7 (no result: PfHsp90 set2) | tim10-1 confirm 42.1 | tim10 confirm inactive | tim23-1 confirm 55.0
CC1CCN(C(=O)CSCC(=O)Nc2nc(-c3cccs3)cs2)CC1	tim23-1 inh 54, tim10-1 inh 43 | tim10-1 confirm inactive | tim23-1 confirm 49
Brc1ccc(-c2nc(N/N=C/c3cccnc3)c3ccccc3n2)cc1	tim23-1 inh 80.5, tim10-1 inh 82.0, TIM10 inh 67.4 | tim10-1 confirm inactive | tim10 confirm 55.5 | tim23-1 confirm 85.9
N=c1ccn(Cc2cccc(F)c2)cc1	none (no result: PfHsp90 set2)
Cn1c(/C=C/c2cccc(Br)c2)nc2ccccc2c1=O	tim23-1 inh 63.2, tim10-1 inh 57.2 | tim10-1 confirm 55.4 | tim23-1 confirm 58.6
O=C1/C(=C\c2ccccn2)SC(=S)N1Nc1ncc(C(F)(F)F)cc1Cl	tim23-1 inh 64, tim10-1 inh 64, TIM10 inh 59 | tim10-1 confirm 57 | tim10 confirm 47 | tim23-1 confirm inactive
O=C(Nc1ccccc1N1CCOCC1)c1ccc([N+](=O)[O-])o1	tim23-1 inh 70.0, tim10-1 inh 79.6, TIM10 inh 90.1, PfHsp90 set2 109.0 | tim10-1 confirm 80.1 | tim10 confirm 93.6 | tim23-1 confirm 70.8
C=C(C(=O)c1ccccc1)C(C)CC(=O)c1ccccc1 (stereo not given)	tim23-1 inh 54.6, tim10-1 inh 44.0, TIM10 inh 48.8 | tim10-1 confirm 59.5 | tim10 confirm 55.9 | tim23-1 confirm 48.5
CC(C)C(=O)NC(=S)Nc1ccccc1C(=O)NC1CCCCC1	none
CCC(=O)Oc1oc(-c2ccccc2)nc1C=Nc1ccccc1OC	tim23-1 inh 52.6, tim10-1 inh 49.6 | tim10-1 confirm 36.5 | tim23-1 confirm 70.2
CC(C)c1ccc(O)c(NC(=O)c2ncn[nH]2)c1	none (no result: SKKanGAS inh)
O=C(CSc1nc2ccccc2n1CC(=O)NCc1ccccc1)NCc1ccco1	none
Cc1csc2nc(O)c(C(=O)NC3CCCCC3)c(=O)n12	tim23-1 inh 74, tim10-1 inh 40 | tim10-1 confirm inactive | tim23-1 confirm 56
CC1CCCN(C(=O)c2ccc3c(=O)n(C4CCCC4)c(=S)[nH]c3c2)C1 (stereo not given)	none (no result: PfHsp90 set2)
Fc1ccccc1Nc1nc(NCc2ccco2)nc(N2CCOCC2)n1	none (no result: PfHsp90 set2)
O=C(NC1CCCCCCC1)c1ccccc1O	tim23-1 inh 65, tim10-1 inh 46, TIM10 inh 49 | tim10-1 confirm 34 | tim10 confirm 46 | tim23-1 confirm 60
COc1cc(/C=C/C(=O)OCC(=O)N(C)Cc2ccccc2)cc(OC)c1OC	none (no result: SKKanGAS inh)
O=C(/C=C/c1cccs1)Nc1nc(-c2ccccc2)cs1	none
Oc1ccccc1C1Nc2cccc3cccc(c23)N1	tim23-1 inh 77.0, tim10-1 inh 51.8, TIM10 inh 46.4 | tim10-1 confirm 52.2 | tim10 confirm 43.8 | tim23-1 confirm 73.5
O=c1ncn(C2CCCCC2)c(=O)[nH]1	none (no result: SKKanGAS inh, tim23-1 inh, tim10-1 inh, TIM10 inh)
O=C(/C(=C/c1ccc(Cl)cc1)c1nc2ccccc2[nH]1)c1cccs1	tim23-1 inh 50.6, tim10-1 inh 55.9, TIM10 inh 70.2 (no result: PfHsp90 set2) | tim10-1 confirm 38.7 | tim10 confirm 70.7 | tim23-1 confirm inactive
O=C(/C(=C\c1ccccc1)c1nc2ccccc2[nH]1)c1ccc(Cl)cc1	tim23-1 inh 50.8, tim10-1 inh 43.0, PfHsp90 set2 104.2 | tim10-1 confirm 34.5 | tim23-1 confirm 62.4
COc1cccc(COc2ccc3ccc(=O)oc3c2)c1	none
Cc1ccc(Nc2cc(C)nn2-c2nc(C)cc(=O)[nH]2)cc1	SKKanGAS inh 92.0, tim23-1 inh 67.5, tim10-1 inh 62.7, TIM10 inh 76.4, PfHsp90 set2 104.8 | tim10-1 confirm 46.6 | tim10 confirm inactive | tim23-1 confirm 51.8
CCCC[C@@H]1C[C@H]1[C@@H](NC(=O)c1ccco1)c1ccc(Cl)cc1	none (no result: PfHsp90 set2)
Oc1ccc2ccccc2c1N=Nc1ccccn1	tim23-1 inh 52, tim10-1 inh 52, PfHsp90 set2 125 | tim10-1 confirm 46 | tim23-1 confirm 59
Cc1nc(N)sc1-c1csc(Nc2ccccn2)n1	none (no result: tim23-1 inh, tim10-1 inh, TIM10 inh)
CCn1c(/C=C/c2cc(Br)ccc2O)nc2ccccc2c1=O	tim23-1 inh 62.8, tim10-1 inh 67.0, TIM10 inh 58.3 | tim10-1 confirm 68.6 | tim10 confirm 59.0 | tim23-1 confirm 75.0
CCOc1c(Br)cc(/C=C2\N=C(C)OC2=O)cc1Br	tim23-1 inh 58.7, tim10-1 inh 61.4 | tim10-1 confirm 32.5 | tim23-1 confirm 64.0
Cc1ccc(-c2cc(C(=O)N3N=C(C(F)F)CC3(O)C(F)F)c3ccccc3n2)cc1C (stereo not given)	tim23-1 inh 51.7, tim10-1 inh 50.1, PfHsp90 set2 112.5 | tim10-1 confirm inactive | tim23-1 confirm inactive
COc1ccc(N(CC(=O)NCc2ccc(F)cc2)C(=O)c2snc(C(N)=O)c2N)cc1OC	none

Screening results: PubChem, several laboratories
